# Reference: the supplement of paper PMC11732987, “Enantioselective OTUD7B fragment discovery through chemoproteomics screening and high-throughput optimisation” (Communications Chemistry, 2025)
# A number with no mark means an inactive call.
# Key:
# Assay in all cases: log2 ratio of Biotin-Ahx-Ub-VS probe labelling (compound/DMSO); higher = less target engagement, active = hit call of the paper (q ≤ 0.05, log2 ratio ≤ -1)
# Settings in all cases: treatment time: 3 h
# [1] = compound: CCC1N(CCc2sccc12)C(=O)CCl
# Summary of the method: (§1)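 For activity-based profiling, 495 µg portions of HEK293T lysate in Tris/CHAPS/IGEPAL buffer with protease inhibitors were treated in triplicate with compound at 50 or 200 µM or with DMSO for 3 h. A 1 h incubation with Biotin-Ahx-Ub-VS (0.5 µM final) followed, then NeutrAvidin enrichment, LysC and trypsin digestion and diaPASEF LC-MS/MS. The compound/DMSO base-two log ratios were averaged from median-normalised label-free quantities using an unpaired t-test. Proteins needed at least 2 unique peptides to be included.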
# [2] = compound: CN1c2ccccc2C(CS1(=O)=O)NC(=O)CCl
# Summary of the method: as §1
# [3] = compound: Cl.ClCC(=O)N1CCc2ncncc2C1
# Summary of the method: as §1
# [4] = compound: Cl.Cn1ncc2C(CCCc12)NC(=O)CCl
# Summary of the method: as §1
# [5] = compound: ClCC(=O)NC1CCOc2ccccc12
# Summary of the method: as §1
# [6] = compound: ClCC(=O)NC1CCCc2ccccc12
# Summary of the method: (§2)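 Values are average ratios of compound to vehicle from an unpaired t-test, limited to proteins with at least two unique peptides. HEK293T lysate (495 µg per sample, in Tris/CHAPS/IGEPAL buffer with protease inhibitors) was exposed in triplicate to a concentration series of compound or to vehicle for 3 h, then to Biotin-Ahx-Ub-VS at 0.5 µM final for 1 h. Labelled deubiquitinases were enriched on NeutrAvidin, digested with LysC and trypsin, and analysed by diaPASEF LC-MS/MS. Ratios are given on a log2 scale from Spectronaut label-free protein quantities normalised to the global median.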
# [7] = compound: ClCC(=O)N[C@@H]1CCCc2ccccc12
# Summary of the method: as §2
# [8] = compound: ClCC(=O)N[C@H]1CCCc2ccccc12
# Summary of the method: as §2
# [9] = compound: CCC1N(CCc2cc(OC)c(Cl)cc12)C(=O)CCl
# Summary of the method: as §1
# [10] = compound: CCCC1N(CCc2cc(OC)c(OC)cc12)C(=O)CCl
# Summary of the method: as §1
# UniProt Q13107, sequence (Q13107 whole entry): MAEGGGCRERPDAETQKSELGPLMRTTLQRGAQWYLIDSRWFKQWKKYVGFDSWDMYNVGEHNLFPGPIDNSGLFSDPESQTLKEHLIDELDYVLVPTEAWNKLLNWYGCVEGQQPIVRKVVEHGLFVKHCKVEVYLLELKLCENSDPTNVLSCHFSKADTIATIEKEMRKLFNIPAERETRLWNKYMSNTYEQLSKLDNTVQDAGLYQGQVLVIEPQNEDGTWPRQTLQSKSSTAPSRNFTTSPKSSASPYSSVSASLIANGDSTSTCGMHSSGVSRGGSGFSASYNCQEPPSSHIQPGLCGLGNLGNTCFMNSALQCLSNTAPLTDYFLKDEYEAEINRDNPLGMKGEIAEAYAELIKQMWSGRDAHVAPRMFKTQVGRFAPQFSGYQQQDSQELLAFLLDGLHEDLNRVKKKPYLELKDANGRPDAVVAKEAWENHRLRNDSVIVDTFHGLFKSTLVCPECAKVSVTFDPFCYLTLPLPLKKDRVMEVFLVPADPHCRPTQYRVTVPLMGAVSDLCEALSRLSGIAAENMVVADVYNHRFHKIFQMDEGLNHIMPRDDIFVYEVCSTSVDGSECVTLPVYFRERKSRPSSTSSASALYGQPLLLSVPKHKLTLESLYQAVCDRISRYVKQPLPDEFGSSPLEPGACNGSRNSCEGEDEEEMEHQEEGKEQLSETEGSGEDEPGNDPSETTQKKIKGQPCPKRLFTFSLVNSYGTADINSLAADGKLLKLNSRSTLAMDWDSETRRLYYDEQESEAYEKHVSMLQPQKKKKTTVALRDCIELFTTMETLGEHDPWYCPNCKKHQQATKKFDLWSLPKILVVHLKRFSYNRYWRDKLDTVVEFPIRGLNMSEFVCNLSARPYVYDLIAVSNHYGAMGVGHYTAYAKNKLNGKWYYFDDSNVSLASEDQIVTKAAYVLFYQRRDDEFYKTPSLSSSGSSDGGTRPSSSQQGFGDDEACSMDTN
# UniProt Q6GQQ9, sequence (Q6GQQ9 whole entry): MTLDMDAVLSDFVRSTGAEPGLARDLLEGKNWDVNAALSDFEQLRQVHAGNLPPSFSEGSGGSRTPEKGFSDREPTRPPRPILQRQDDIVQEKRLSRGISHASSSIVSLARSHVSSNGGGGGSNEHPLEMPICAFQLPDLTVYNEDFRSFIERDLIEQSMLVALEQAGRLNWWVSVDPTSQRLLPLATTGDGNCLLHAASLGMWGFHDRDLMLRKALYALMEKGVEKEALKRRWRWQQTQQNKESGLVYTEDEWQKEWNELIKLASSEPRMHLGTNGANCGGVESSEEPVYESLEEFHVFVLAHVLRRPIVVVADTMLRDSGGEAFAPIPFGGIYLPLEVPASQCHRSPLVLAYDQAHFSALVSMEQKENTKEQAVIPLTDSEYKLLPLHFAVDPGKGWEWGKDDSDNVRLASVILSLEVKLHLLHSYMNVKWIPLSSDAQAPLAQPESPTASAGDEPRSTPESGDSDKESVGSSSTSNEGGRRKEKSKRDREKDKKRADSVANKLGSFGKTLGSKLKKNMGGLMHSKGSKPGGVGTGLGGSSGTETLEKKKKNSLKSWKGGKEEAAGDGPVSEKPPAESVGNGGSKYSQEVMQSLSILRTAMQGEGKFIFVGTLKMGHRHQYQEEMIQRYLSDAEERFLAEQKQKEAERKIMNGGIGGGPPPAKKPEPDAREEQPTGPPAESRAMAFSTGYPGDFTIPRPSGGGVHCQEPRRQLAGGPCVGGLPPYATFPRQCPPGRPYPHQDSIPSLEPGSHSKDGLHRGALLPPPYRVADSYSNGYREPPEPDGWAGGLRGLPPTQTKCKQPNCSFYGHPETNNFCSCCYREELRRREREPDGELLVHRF
target,measurement,setting,value
OTUD7B (UniProt Q6GQQ9),log2 ratio of Biotin-Ahx-Ub-VS probe labelling,[1]; compound concentration: 50uM,-0.4
same,log2 ratio of Biotin-Ahx-Ub-VS probe labelling,[1]; compound concentration: 200uM,-0.926
same,log2 ratio of Biotin-Ahx-Ub-VS probe labelling,[2]; compound concentration: 50uM,-1.97 (active)
same,log2 ratio of Biotin-Ahx-Ub-VS probe labelling,[2]; compound concentration: 200uM,-4.51 (active)
same,log2 ratio of Biotin-Ahx-Ub-VS probe labelling,[3]; compound concentration: 50uM,-0.537
same,log2 ratio of Biotin-Ahx-Ub-VS probe labelling,[3]; compound concentration: 200uM,-1.65 (active)
same,log2 ratio of Biotin-Ahx-Ub-VS probe labelling,[4]; compound concentration: 50uM,-4.9 (active)
same,log2 ratio of Biotin-Ahx-Ub-VS probe labelling,[4]; compound concentration: 200uM,-5.48 (active)
same,log2 ratio of Biotin-Ahx-Ub-VS probe labelling,[5]; compound concentration: 50uM,-2.66 (active)
same,log2 ratio of Biotin-Ahx-Ub-VS probe labelling,[5]; compound concentration: 200uM,-4.52 (active)
same,log2 ratio of Biotin-Ahx-Ub-VS probe labelling,[6]; compound concentration: 0.78uM,-0.175
same,log2 ratio of Biotin-Ahx-Ub-VS probe labelling,[6]; compound concentration: 1.56uM,-0.207
same,log2 ratio of Biotin-Ahx-Ub-VS probe labelling,[6]; compound concentration: 3.13uM,-0.537
same,log2 ratio of Biotin-Ahx-Ub-VS probe labelling,[6]; compound concentration: 6.25uM,-0.893
same,log2 ratio of Biotin-Ahx-Ub-VS probe labelling,[6]; compound concentration: 12.5uM,-1.66 (active)
same,log2 ratio of Biotin-Ahx-Ub-VS probe labelling,[6]; compound concentration: 25uM,-2.4 (active)
same,log2 ratio of Biotin-Ahx-Ub-VS probe labelling,[6]; compound concentration: 50uM,-3.12 (active)
same,log2 ratio of Biotin-Ahx-Ub-VS probe labelling,[6]; compound concentration: 100uM,-3.17 (active)
same,log2 ratio of Biotin-Ahx-Ub-VS probe labelling,[6]; compound concentration: 200uM,-3.5 (active)
same,log2 ratio of Biotin-Ahx-Ub-VS probe labelling,[7]; compound concentration: 0.78uM,-0.133
same,log2 ratio of Biotin-Ahx-Ub-VS probe labelling,[7]; compound concentration: 1.56uM,-0.0966
same,log2 ratio of Biotin-Ahx-Ub-VS probe labelling,[7]; compound concentration: 3.13uM,-0.116
same,log2 ratio of Biotin-Ahx-Ub-VS probe labelling,[7]; compound concentration: 6.25uM,-0.27
same,log2 ratio of Biotin-Ahx-Ub-VS probe labelling,[7]; compound concentration: 12.5uM,-0.226
same,log2 ratio of Biotin-Ahx-Ub-VS probe labelling,[7]; compound concentration: 25uM,-0.495
same,log2 ratio of Biotin-Ahx-Ub-VS probe labelling,[7]; compound concentration: 50uM,-1.03 (active)
same,log2 ratio of Biotin-Ahx-Ub-VS probe labelling,[7]; compound concentration: 100uM,-1.55 (active)
same,log2 ratio of Biotin-Ahx-Ub-VS probe labelling,[7]; compound concentration: 200uM,-2.65 (active)
same,log2 ratio of Biotin-Ahx-Ub-VS probe labelling,[8]; compound concentration: 0.78uM,-0.224
same,log2 ratio of Biotin-Ahx-Ub-VS probe labelling,[8]; compound concentration: 1.56uM,-0.562
same,log2 ratio of Biotin-Ahx-Ub-VS probe labelling,[8]; compound concentration: 3.13uM,-0.851
same,log2 ratio of Biotin-Ahx-Ub-VS probe labelling,[8]; compound concentration: 6.25uM,-1.39 (active)
same,log2 ratio of Biotin-Ahx-Ub-VS probe labelling,[8]; compound concentration: 12.5uM,-2.2 (active)
same,log2 ratio of Biotin-Ahx-Ub-VS probe labelling,[8]; compound concentration: 25uM,-3.03 (active)
same,log2 ratio of Biotin-Ahx-Ub-VS probe labelling,[8]; compound concentration: 50uM,-3.18 (active)
same,log2 ratio of Biotin-Ahx-Ub-VS probe labelling,[8]; compound concentration: 100uM,-3.43 (active)
same,log2 ratio of Biotin-Ahx-Ub-VS probe labelling,[8]; compound concentration: 200uM,-3.45 (active)
same,log2 ratio of Biotin-Ahx-Ub-VS probe labelling,[9]; compound concentration: 50uM,-0.0276
same,log2 ratio of Biotin-Ahx-Ub-VS probe labelling,[9]; compound concentration: 200uM,-0.501
same,log2 ratio of Biotin-Ahx-Ub-VS probe labelling,[10]; compound concentration: 50uM,-0.433
same,log2 ratio of Biotin-Ahx-Ub-VS probe labelling,[10]; compound concentration: 200uM,-0.824
USP4 (UniProt Q13107),log2 ratio of Biotin-Ahx-Ub-VS probe labelling,[1]; compound concentration: 50uM,-0.339
same,log2 ratio of Biotin-Ahx-Ub-VS probe labelling,[1]; compound concentration: 200uM,-0.482
same,log2 ratio of Biotin-Ahx-Ub-VS probe labelling,[2]; compound concentration: 50uM,-0.215
same,log2 ratio of Biotin-Ahx-Ub-VS probe labelling,[2]; compound concentration: 200uM,0.178
same,log2 ratio of Biotin-Ahx-Ub-VS probe labelling,[3]; compound concentration: 50uM,-0.548
same,log2 ratio of Biotin-Ahx-Ub-VS probe labelling,[3]; compound concentration: 200uM,-1.33 (active)
same,log2 ratio of Biotin-Ahx-Ub-VS probe labelling,[4]; compound concentration: 50uM,-0.0561
same,log2 ratio of Biotin-Ahx-Ub-VS probe labelling,[4]; compound concentration: 200uM,0.256
same,log2 ratio of Biotin-Ahx-Ub-VS probe labelling,[5]; compound concentration: 50uM,0.078
same,log2 ratio of Biotin-Ahx-Ub-VS probe labelling,[5]; compound concentration: 200uM,-0.359
same,log2 ratio of Biotin-Ahx-Ub-VS probe labelling,[6]; compound concentration: 0.78uM,0.169
same,log2 ratio of Biotin-Ahx-Ub-VS probe labelling,[6]; compound concentration: 1.56uM,0.0194
same,log2 ratio of Biotin-Ahx-Ub-VS probe labelling,[6]; compound concentration: 3.13uM,0.211
same,log2 ratio of Biotin-Ahx-Ub-VS probe labelling,[6]; compound concentration: 6.25uM,0.184
same,log2 ratio of Biotin-Ahx-Ub-VS probe labelling,[6]; compound concentration: 12.5uM,0.134
same,log2 ratio of Biotin-Ahx-Ub-VS probe labelling,[6]; compound concentration: 25uM,0.0663
same,log2 ratio of Biotin-Ahx-Ub-VS probe labelling,[6]; compound concentration: 50uM,-0.0777
same,log2 ratio of Biotin-Ahx-Ub-VS probe labelling,[6]; compound concentration: 100uM,-0.146
same,log2 ratio of Biotin-Ahx-Ub-VS probe labelling,[6]; compound concentration: 200uM,0.149
same,log2 ratio of Biotin-Ahx-Ub-VS probe labelling,[7]; compound concentration: 0.78uM,0.155
same,log2 ratio of Biotin-Ahx-Ub-VS probe labelling,[7]; compound concentration: 1.56uM,0.0643
same,log2 ratio of Biotin-Ahx-Ub-VS probe labelling,[7]; compound concentration: 3.13uM,0.0496
same,log2 ratio of Biotin-Ahx-Ub-VS probe labelling,[7]; compound concentration: 6.25uM,-0.232
same,log2 ratio of Biotin-Ahx-Ub-VS probe labelling,[7]; compound concentration: 12.5uM,-0.312
same,log2 ratio of Biotin-Ahx-Ub-VS probe labelling,[7]; compound concentration: 25uM,0.121
same,log2 ratio of Biotin-Ahx-Ub-VS probe labelling,[7]; compound concentration: 50uM,-0.0633
same,log2 ratio of Biotin-Ahx-Ub-VS probe labelling,[7]; compound concentration: 100uM,0.0515
same,log2 ratio of Biotin-Ahx-Ub-VS probe labelling,[7]; compound concentration: 200uM,-0.637
same,log2 ratio of Biotin-Ahx-Ub-VS probe labelling,[8]; compound concentration: 0.78uM,0.0773
same,log2 ratio of Biotin-Ahx-Ub-VS probe labelling,[8]; compound concentration: 1.56uM,0.0727
same,log2 ratio of Biotin-Ahx-Ub-VS probe labelling,[8]; compound concentration: 3.13uM,0.172
same,log2 ratio of Biotin-Ahx-Ub-VS probe labelling,[8]; compound concentration: 6.25uM,-0.243
same,log2 ratio of Biotin-Ahx-Ub-VS probe labelling,[8]; compound concentration: 12.5uM,0.0883
same,log2 ratio of Biotin-Ahx-Ub-VS probe labelling,[8]; compound concentration: 25uM,-0.0943
same,log2 ratio of Biotin-Ahx-Ub-VS probe labelling,[8]; compound concentration: 50uM,0.0929
same,log2 ratio of Biotin-Ahx-Ub-VS probe labelling,[8]; compound concentration: 100uM,-0.0812
same,log2 ratio of Biotin-Ahx-Ub-VS probe labelling,[8]; compound concentration: 200uM,-0.126
same,log2 ratio of Biotin-Ahx-Ub-VS probe labelling,[9]; compound concentration: 50uM,-1.04 (active)
same,log2 ratio of Biotin-Ahx-Ub-VS probe labelling,[9]; compound concentration: 200uM,0.334
same,log2 ratio of Biotin-Ahx-Ub-VS probe labelling,[10]; compound concentration: 50uM,-0.121
same,log2 ratio of Biotin-Ahx-Ub-VS probe labelling,[10]; compound concentration: 200uM,-0.75
